In the library only some 9% were active in any assay of this set; here they are far more common.
BAZ2B block: qHTS Assay for Inhibitors of BAZ2B; Bromodomain adjacent to zinc finger domain protein 2B (Homo sapiens), Q9UIF8; AlphaScreen BAZ2B-H3K14Ac peptide displacement; Potency, µM (top dose mostly 114 µM), actives largely listed as inhibitors; 360,000 compounds, 4.4% hits; AID 504333, 2011; further: nearly all actives have a fitted effect of over 60% in size
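Complex of BAZ2B and biotin-H3K14Ac (50 nM apiece) forms over 30 min at RT, then faces library compounds up to 110 uM for another 30 min; AlphaScreen beads added, 20 min dark incubation, luminescence read.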
PLK1 PBD block: qHTS for Inhibitors of PLK1-PDB (polo-like kinase 1 - polo-box domain): Primary Screen. AID 720504, 2013. Plk1 PBD binding of FITC phosphopeptide, fluorescence polarization. Potency, µM, most hits filed as inhibitors. 360,000 compounds, 2.8% hits; further: series mostly up to about 57 µM; nearly all actives have a fitted effect of over 65% in size
12-LOX inh: Primary qHTS assay for inhibitors of human arachidonate 12S-lipoxygenase (ALOX12): Round 2. Potency, µM (highest dose often 108 µM), usual class: inhibitors. purified 12hLO, xylenol orange hydroperoxide absorbance. AID 1671190, 2021. 580,000 compounds, 1.1% hits. Polyunsaturated fatty acid lipoxygenase ALOX12 (Homo sapiens), P18054
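Hydroperoxide product was detected by ferrous iron/xylenol orange as the 573 to 405 nm absorbance ratio. Arachidonic acid at 40 uM (final) was turned over for 30 min at room temperature by 150 nM human 12hLO, pH 7.0 Hepes buffer, after 15 min compound preincubation.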
JMJD2A Tudor: qHTS Assay for Inhibitors of JMJD2A-Tudor Domain | Potency, µM (titrated, usually from 114 µM), hits mostly inhibitors | AlphaScreen JMJD2A-Tudor / H3K4me3 peptide binding | AID 504339, 2011 | 390,000 compounds, 4.4% hits; further: nearly all actives have a fitted effect of over 50% in size
HP1b binding inh: HTS for Inhibitors of HP1-beta Chromodomain Interactions with Methylated Histone Tails; Potency, µM (highest dose often 114 µM), actives largely listed as inhibitors; Chromobox protein homolog 1 (Homo sapiens), P83916; 390,000 compounds, 0.56% hits; AID 540317, 2011; AlphaScreen HP1-beta / biotin-H3K9me3 peptide binding; further: nearly all actives have a fitted effect of over 70% in size
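AlphaScreen: HP1-beta (50 nM) preformed 30 min with biotin-H3(1-18)K9me3 peptide (50 nM) in PBS pH 7.4, 0.01% Tween-20. Compound added for 30 min at RT, then streptavidin donor/nickel chelate acceptor beads (10 ug/mL) for 30 min.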
G9a inh: qHTS Assay for Inhibitors of Histone Lysine Methyltransferase G9a | AID 504332, 2011 | Potency, µM (doses to about 102 µM), usual class: inhibitors | G9a H3K9 monomethylation, AlphaScreen, 2 h | Histone-lysine N-methyltransferase EHMT2 (Homo sapiens), Q96KQ7 | 350,000 compounds, 8.8% hits; further: nearly all actives have a fitted effect of over 75% in size
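Step 1: enzyme (final 20 nM) with compound, 15 min RT. Step 2: substrate peptide 500 nM and SAM 20 uM, 2 h RT. Step 3: anti-H3K9me1 antibody and AlphaScreen beads, 10 min, then plate read.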
Large screens that a line does not name were inactive. The call rests on the fitted dose curve; in most records, active means well fitted curve in the direction sought with a large enough effect; inconclusive means small, poorly fitted or top-dose-only effect, or another doubt; inactive means no such curve, though single readings can be large; an effect the other way counts as inactive or inconclusive.

CC1=C(C(=O)Nc2ccccc2)C(c2ccccn2)n2ncnc2N1 (stereo not drawn)	none
COc1ccccc1NC1=C(Cl)C(=O)N(C2CCCCC2)C1=O	BAZ2B block inconclusive, 12-LOX inh inconclusive, JMJD2A Tudor inconclusive, G9a inh 45µM
Cc1cccc(NC(=S)NCc2ccccc2)c1C	12-LOX inh inconclusive (no result: G9a inh)
COC(=O)c1ccc(NC(=S)NC(=O)c2cccnc2)cc1	none (no result: G9a inh)
Cc1c(C(N)=O)sc(N)c1C(=O)OC(C)C	PLK1 PBD block inconclusive, G9a inh 40µM
O=C1c2ccccc2C(Nc2cccnc2)N1Cc1ccccc1 (stereo not drawn)	BAZ2B block inconclusive, G9a inh 25µM
COCC(=O)N1CCC[C@@]2(CCN(c3ncccn3)C2)C1	none (no result: BAZ2B block, PLK1 PBD block, JMJD2A Tudor, HP1b binding inh)
Cc1ccc(N=Cc2c(O)c3ccccc3oc2=O)cc1F	G9a inh 35µM
Cc1ccc(C)c(C(C)NC(=O)C2CCCC2)c1 (stereo not drawn)	none
O=C(Cc1ccccc1)NNC(=S)Nc1ccc(Cl)cc1	G9a inh inconclusive
CC(Oc1ccc(Br)cc1)c1nc(-c2cccnc2)no1 (stereo not drawn)	none (no result: BAZ2B block, PLK1 PBD block, JMJD2A Tudor, HP1b binding inh, G9a inh)
O=S1(=O)C=C(Sc2nc3ccccc3o2)c2ccccc21	none (no result: BAZ2B block, PLK1 PBD block, JMJD2A Tudor, HP1b binding inh, G9a inh)
CCOC(=O)C1=C(CSc2nc(-c3ccccc3)ccc2C#N)OC(N)=C(C#N)C1c1cccnc1 (stereo not drawn)	PLK1 PBD block inconclusive, G9a inh 40µM
CCOCC(=O)Nc1cc(S(=O)(=O)N2CCOCC2)ccc1N1CCCCC1	BAZ2B block inconclusive, PLK1 PBD block 4.74µM, JMJD2A Tudor 89.1µM, HP1b binding inh inconclusive, G9a inh 7.08µM
N#CCCN1CCCc2cc(N=Nc3ccc(C(F)(F)F)cc3)ccc21	BAZ2B block 5.6µM, 12-LOX inh inconclusive, JMJD2A Tudor 13µM, HP1b binding inh 11µM (no result: G9a inh)
NC(=S)N/N=C/c1cn(-c2ccccc2)nc1-c1cccnc1	PLK1 PBD block 3.36µM
Cc1nn(CC(=O)Nc2ccc3c(c2)nc2n3CCN(C3CCCCC3)C2)c(=O)c2ccccc12	12-LOX inh inconclusive (no result: G9a inh)
Cc1ccc(-n2c(Cn3nc(C(F)F)cc3C(F)F)n[nH]c2=S)cc1	12-LOX inh inconclusive, JMJD2A Tudor 79.4µM, G9a inh 1.12µM
Cc1cccc(-n2c(=S)[nH]c3c(oc4ccccc43)c2=O)c1	G9a inh 13µM
COC(=O)c1ccccc1NC(=O)c1ccc2nc(Cc3ccccc3)oc2c1	none (no result: PLK1 PBD block)
CC(=O)Nc1nnc(C)s1	none
O=C(O)C1C2C=CC(C3CC23)C1C(=O)N1CCc2ccccc21 (stereo not drawn)	JMJD2A Tudor 20µM, G9a inh 79µM
C[N+]1(CCCCCCCCCCCCCO)CCCC1	12-LOX inh 28µM (no result: BAZ2B block, PLK1 PBD block, JMJD2A Tudor, HP1b binding inh, G9a inh)
CC(C)(C)NC(=O)Cn1c(SCC(N)=O)nc2ccccc21	PLK1 PBD block 15µM, JMJD2A Tudor 20µM
O=c1[nH]n(-c2ccccn2)c(=O)c2ccccc12	PLK1 PBD block 30µM, 12-LOX inh inconclusive, JMJD2A Tudor 79µM, G9a inh inconclusive (no result: BAZ2B block)
O=C(O)c1cccc2c1C(=O)N(Cc1ccncc1)C2	none
COc1cc(C)c(S(=O)(=O)Nc2cccc(-c3ccc(N4CCCC4)nn3)c2)cc1C	none (no result: PLK1 PBD block)
Cc1cccc(Nc2nc(N)c([N+](=O)[O-])c(N3CC(C)OC(C)C3)n2)c1 (stereo not drawn)	JMJD2A Tudor inconclusive
CC1CCc2c(sc(NC(=O)COC(=O)c3ccc(O)cc3)c2C#N)C1 (stereo not drawn)	PLK1 PBD block inconclusive, JMJD2A Tudor inconclusive, G9a inh 39.8µM
Cc1nc2ccc(CN(C)c3ccc(C(=O)N[C@@H](CCC(=O)O)C(=O)O)s3)cc2c(=O)[nH]1	none (no result: BAZ2B block, PLK1 PBD block, JMJD2A Tudor, HP1b binding inh, G9a inh)
Cc1ccc(-c2nnn(CC(=O)N(Cc3ccco3)C(C(=O)NC(C)(C)C)c3cccs3)n2)o1 (stereo not drawn)	BAZ2B block inconclusive, G9a inh 13µM
N#CC1=C(N)C(C#N)(C#N)C2(CCC3(CC2)OCCO3)C2CC3(CC=C12)OCCO3 (stereo not drawn)	BAZ2B block 100µM
Cc1ccc(NC(=O)CCOc2ccccc2)cc1	none
CC(=O)CC(=O)Nc1ccc(Nc2ccccc2)cc1	BAZ2B block inconclusive, G9a inh 71µM
Cc1[nH][nH]c(=O)c1C(c1ccc(O)c([N+](=O)[O-])c1)c1c(C)[nH][nH]c1=O	G9a inh inconclusive
CS(=O)(=O)N1CCC(C2CCN(C(=O)c3ccc(C#N)cc3)C2)CC1 (stereo not drawn)	none (no result: BAZ2B block, PLK1 PBD block, JMJD2A Tudor, HP1b binding inh, G9a inh)
Cc1nn2cc(-c3ccccc3)nc2[nH]c1=O	12-LOX inh inconclusive
CCOC(=O)c1c(CN2CCCCC2)n(C)c2cc(Br)c(O)c(CN(C)C)c12	G9a inh 35µM (no result: 12-LOX inh)
Cc1ccc(-n2nc3c(c2NC(=O)CC(C)C)CS(=O)C3)cc1 (stereo not drawn)	12-LOX inh 40µM, G9a inh 32µM

Bioassay records: PubChem BioAssay, National Center for Advancing Translational Sciences (NCATS)
